Holding throughout (assay): DAPPL (digital affinity profiling via proximity ligation, sequencing); 10 mM Tris-HCl pH 7.5, 50 mM NaCl, 1 mM DTT, 4% glycerol, room temperature, 30 min; GST-TFs on glutathione beads, 16-mer random dsDNA library, 0.1% formaldehyde crosslink after washing; high values mean tight binding
Conditions in all cases: protein: recombinant; tags: N-terminal GST; dsDNA, one strand shown

One test addresses T1, FLI1 (Homo sapiens, UniProt Q01543 1-452).
T1 sequence: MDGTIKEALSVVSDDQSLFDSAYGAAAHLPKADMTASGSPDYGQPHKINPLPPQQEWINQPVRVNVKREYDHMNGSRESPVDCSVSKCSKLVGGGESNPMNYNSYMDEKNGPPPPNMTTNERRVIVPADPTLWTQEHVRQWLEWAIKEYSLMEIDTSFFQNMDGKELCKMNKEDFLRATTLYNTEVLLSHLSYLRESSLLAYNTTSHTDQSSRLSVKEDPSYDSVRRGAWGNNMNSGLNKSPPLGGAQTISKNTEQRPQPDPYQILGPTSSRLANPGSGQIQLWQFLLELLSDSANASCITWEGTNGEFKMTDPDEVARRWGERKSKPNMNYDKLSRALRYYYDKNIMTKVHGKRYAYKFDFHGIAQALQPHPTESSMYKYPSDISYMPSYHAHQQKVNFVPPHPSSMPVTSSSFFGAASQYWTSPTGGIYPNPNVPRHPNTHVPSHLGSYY
A digest of the protocol: (§1)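 Pools were built from human transcription factors expressed in yeast as GST fusions, captured on glutathione beads and DNA-barcoded, along with a tag-only sample. Incubation with 200 nmole of a 16-mer random double-stranded DNA library lasted 30 min at room temperature in Tris/NaCl/DTT/glycerol buffer, and was followed by washing, 0.1% formaldehyde crosslinking, proximity ligation, PCR amplification and Illumina NextSeq500 sequencing. Binding signal is the quotient of each hexamer's read frequency for a factor and its frequency for the tag-only sample.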

The target of another test is T2, ELK1 (Homo sapiens, UniProt P19419 1-428).
T2 sequence: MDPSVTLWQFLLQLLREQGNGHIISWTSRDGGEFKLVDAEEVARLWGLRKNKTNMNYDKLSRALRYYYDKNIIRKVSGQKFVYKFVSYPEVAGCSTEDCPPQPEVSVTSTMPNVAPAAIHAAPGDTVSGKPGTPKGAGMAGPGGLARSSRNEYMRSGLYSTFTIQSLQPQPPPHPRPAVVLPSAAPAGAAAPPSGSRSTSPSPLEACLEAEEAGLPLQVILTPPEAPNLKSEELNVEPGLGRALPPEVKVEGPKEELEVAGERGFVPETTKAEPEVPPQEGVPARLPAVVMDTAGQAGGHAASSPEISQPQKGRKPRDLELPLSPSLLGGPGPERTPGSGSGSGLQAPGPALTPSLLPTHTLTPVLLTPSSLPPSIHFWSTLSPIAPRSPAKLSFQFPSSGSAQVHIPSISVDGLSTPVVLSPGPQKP
In a few lines:
as §1

The next test addresses T3, GABPA (Homo sapiens, UniProt Q06546 1-454).
T3 sequence: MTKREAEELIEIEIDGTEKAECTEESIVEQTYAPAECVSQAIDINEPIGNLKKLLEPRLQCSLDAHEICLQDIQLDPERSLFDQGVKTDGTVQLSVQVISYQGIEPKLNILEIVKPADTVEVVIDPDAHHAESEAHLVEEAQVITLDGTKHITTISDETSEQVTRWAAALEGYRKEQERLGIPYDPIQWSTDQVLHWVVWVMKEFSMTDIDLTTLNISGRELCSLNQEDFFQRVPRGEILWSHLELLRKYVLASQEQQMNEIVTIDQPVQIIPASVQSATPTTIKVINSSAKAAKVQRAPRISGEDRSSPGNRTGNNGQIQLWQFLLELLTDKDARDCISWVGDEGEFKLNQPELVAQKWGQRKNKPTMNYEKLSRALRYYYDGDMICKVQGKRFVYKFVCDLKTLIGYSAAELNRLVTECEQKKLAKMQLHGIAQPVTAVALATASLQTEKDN
In a few lines:
as §1

In another test the target is T4, ERG (Homo sapiens, UniProt P11308 1-479).
T4 sequence: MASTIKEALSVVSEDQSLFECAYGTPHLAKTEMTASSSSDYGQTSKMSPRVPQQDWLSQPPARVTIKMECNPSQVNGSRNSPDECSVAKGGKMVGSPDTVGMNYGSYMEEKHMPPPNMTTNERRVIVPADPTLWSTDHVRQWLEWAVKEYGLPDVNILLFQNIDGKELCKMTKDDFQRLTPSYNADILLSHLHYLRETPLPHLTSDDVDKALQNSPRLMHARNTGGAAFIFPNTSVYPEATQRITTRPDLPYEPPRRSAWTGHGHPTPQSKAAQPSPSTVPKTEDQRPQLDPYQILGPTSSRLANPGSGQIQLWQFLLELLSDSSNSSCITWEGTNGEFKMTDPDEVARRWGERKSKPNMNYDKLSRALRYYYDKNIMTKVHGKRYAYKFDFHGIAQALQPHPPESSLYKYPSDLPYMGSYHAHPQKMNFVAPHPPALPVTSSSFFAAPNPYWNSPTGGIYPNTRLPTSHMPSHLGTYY
A digest of the protocol:
as §1

For the next test, the target named is ELF1 (Homo sapiens, UniProt P32519 1-619). In a few lines: as §1
In another test the target is T5, EHF (Homo sapiens, UniProt Q9NZC4 1-300).
T5 sequence: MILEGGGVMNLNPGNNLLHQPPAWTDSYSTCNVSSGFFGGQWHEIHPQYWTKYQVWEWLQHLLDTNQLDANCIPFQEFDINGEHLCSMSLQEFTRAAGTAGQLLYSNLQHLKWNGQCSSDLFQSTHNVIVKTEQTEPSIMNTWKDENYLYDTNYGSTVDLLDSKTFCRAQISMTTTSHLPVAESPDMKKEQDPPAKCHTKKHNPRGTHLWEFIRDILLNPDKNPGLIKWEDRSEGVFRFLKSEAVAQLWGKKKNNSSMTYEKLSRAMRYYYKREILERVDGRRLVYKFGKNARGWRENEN
A digest of the protocol:
as §1

A further test addresses SPI1 (Homo sapiens, UniProt P17947 1-270). A digest of the protocol:
as §1

The target of a further test is SPIB (Homo sapiens, UniProt Q01892 1-262). In a few lines:
as §1

The target of another test is T6, ELK3 (Homo sapiens, UniProt P41970 1-407).
T6 sequence: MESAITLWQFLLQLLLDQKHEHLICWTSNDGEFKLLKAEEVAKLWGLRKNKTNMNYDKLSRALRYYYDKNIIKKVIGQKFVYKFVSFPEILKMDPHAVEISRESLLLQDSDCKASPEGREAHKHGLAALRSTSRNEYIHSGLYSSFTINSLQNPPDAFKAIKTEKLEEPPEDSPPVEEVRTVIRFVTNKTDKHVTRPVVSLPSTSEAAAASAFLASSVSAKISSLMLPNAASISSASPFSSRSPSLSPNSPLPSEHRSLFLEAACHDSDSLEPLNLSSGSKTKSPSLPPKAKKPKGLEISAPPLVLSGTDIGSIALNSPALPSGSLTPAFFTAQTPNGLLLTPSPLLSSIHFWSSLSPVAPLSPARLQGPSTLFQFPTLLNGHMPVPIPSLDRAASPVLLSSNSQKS
In a few lines: as §1

Sequence of SPIB (Q01892 whole entry): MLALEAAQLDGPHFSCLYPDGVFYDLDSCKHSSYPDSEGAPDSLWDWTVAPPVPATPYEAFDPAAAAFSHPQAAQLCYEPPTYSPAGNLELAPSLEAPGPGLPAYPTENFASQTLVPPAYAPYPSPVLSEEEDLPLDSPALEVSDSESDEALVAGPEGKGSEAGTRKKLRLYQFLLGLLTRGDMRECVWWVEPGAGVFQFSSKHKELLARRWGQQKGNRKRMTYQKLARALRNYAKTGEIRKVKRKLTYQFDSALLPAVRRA
Sequence of ELF1 (P32519 whole entry): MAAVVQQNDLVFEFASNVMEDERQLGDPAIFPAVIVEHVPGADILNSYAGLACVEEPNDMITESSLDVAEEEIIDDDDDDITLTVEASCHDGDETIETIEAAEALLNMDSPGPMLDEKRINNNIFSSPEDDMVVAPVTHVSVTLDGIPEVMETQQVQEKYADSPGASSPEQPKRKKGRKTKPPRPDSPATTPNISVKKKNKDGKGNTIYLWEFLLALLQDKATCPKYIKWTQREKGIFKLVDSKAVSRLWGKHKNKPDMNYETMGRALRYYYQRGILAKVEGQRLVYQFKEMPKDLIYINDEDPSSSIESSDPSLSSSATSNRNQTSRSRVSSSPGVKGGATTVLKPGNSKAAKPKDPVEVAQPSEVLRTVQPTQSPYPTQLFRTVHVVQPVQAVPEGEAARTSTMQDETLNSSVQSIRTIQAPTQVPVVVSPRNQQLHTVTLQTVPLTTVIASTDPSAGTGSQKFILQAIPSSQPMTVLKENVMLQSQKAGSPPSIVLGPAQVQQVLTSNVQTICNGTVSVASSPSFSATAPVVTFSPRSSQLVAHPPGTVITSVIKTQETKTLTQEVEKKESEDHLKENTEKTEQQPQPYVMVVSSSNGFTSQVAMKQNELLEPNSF

With CTGGTA, the binding signal with FLI1 was 1.3 fold enrichment (6-mer frequency, TF over GST control); with ELK1, 1.34 fold enrichment (6-mer frequency, TF over GST control); in the test with GABPA, 1.29 fold enrichment (6-mer frequency, TF over GST control); with ERG, 1.4 fold enrichment (6-mer frequency, TF over GST control); in the test with ELF1, 1.38 fold enrichment (6-mer frequency, TF over GST control); in the test with EHF, 1.4 fold enrichment (6-mer frequency, TF over GST control). The binding signal in the test with SPI1 is 1.33 fold enrichment (6-mer frequency, TF over GST control); with SPIB, 1.4 fold enrichment (6-mer frequency, TF over GST control); with ELK3, 1.35 fold enrichment (6-mer frequency, TF over GST control).

As to ATTTCT, the binding signal in the test with FLI1 is 1.45 fold enrichment (6-mer frequency, TF over GST control); with ELK1 it was 1.51 fold enrichment (6-mer frequency, TF over GST control); with GABPA, 1.51 fold enrichment (6-mer frequency, TF over GST control); with ERG, 1.5 fold enrichment (6-mer frequency, TF over GST control); with ELF1, 1.48 fold enrichment (6-mer frequency, TF over GST control); in the test with EHF it was 1.3 fold enrichment (6-mer frequency, TF over GST control). Besides, the binding signal in the test with SPI1 was 1.47 fold enrichment (6-mer frequency, TF over GST control); in the test with SPIB, 1.43 fold enrichment (6-mer frequency, TF over GST control); with ELK3, 1.32 fold enrichment (6-mer frequency, TF over GST control).

For TAAATG, the binding signal with FLI1 was 1.22 fold enrichment (6-mer frequency, TF over GST control); with ELK1, 1.21 fold enrichment (6-mer frequency, TF over GST control); with GABPA, 1.34 fold enrichment (6-mer frequency, TF over GST control); with ERG, 1.27 fold enrichment (6-mer frequency, TF over GST control); in the test with ELF1 it was 1.34 fold enrichment (6-mer frequency, TF over GST control); with EHF, 1.27 fold enrichment (6-mer frequency, TF over GST control). Besides, the binding signal in the test with SPI1 was 1.36 fold enrichment (6-mer frequency, TF over GST control); with SPIB, 1.35 fold enrichment (6-mer frequency, TF over GST control); with ELK3, 1.29 fold enrichment (6-mer frequency, TF over GST control).

TGGGAT: the binding signal in the test with FLI1 was 1.12 fold enrichment (6-mer frequency, TF over GST control); in the test with ELK1, 1.17 fold enrichment (6-mer frequency, TF over GST control); with GABPA it was 1.3 fold enrichment (6-mer frequency, TF over GST control); with ERG, 1.13 fold enrichment (6-mer frequency, TF over GST control); with ELF1 it was 1.25 fold enrichment (6-mer frequency, TF over GST control); with EHF it was 1.25 fold enrichment (6-mer frequency, TF over GST control). In addition, the binding signal was 1.29 fold enrichment (6-mer frequency, TF over GST control) with SPI1; 1.24 fold enrichment (6-mer frequency, TF over GST control) with SPIB; 1.17 fold enrichment (6-mer frequency, TF over GST control) in the test with ELK3.

TATGGC: the binding signal in the test with FLI1 was 1.19 fold enrichment (6-mer frequency, TF over GST control); with ELK1 it was 1.29 fold enrichment (6-mer frequency, TF over GST control); with GABPA it was 1.26 fold enrichment (6-mer frequency, TF over GST control); with ERG, 1.27 fold enrichment (6-mer frequency, TF over GST control); in the test with ELF1, 1.24 fold enrichment (6-mer frequency, TF over GST control); with EHF it was 1.1 fold enrichment (6-mer frequency, TF over GST control). For the same sequence, the binding signal with SPI1 is 1.12 fold enrichment (6-mer frequency, TF over GST control); with SPIB, 1.18 fold enrichment (6-mer frequency, TF over GST control); with ELK3 it was 1.16 fold enrichment (6-mer frequency, TF over GST control).

As for CTATAC, the binding signal was 1.28 fold enrichment (6-mer frequency, TF over GST control) in the test with FLI1; 1.22 fold enrichment (6-mer frequency, TF over GST control) with ELK1; 1.35 fold enrichment (6-mer frequency, TF over GST control) in the test with GABPA; 1.24 fold enrichment (6-mer frequency, TF over GST control) in the test with ERG; 1.31 fold enrichment (6-mer frequency, TF over GST control) with ELF1; 1.21 fold enrichment (6-mer frequency, TF over GST control) with EHF. In addition, the binding signal with SPI1 is 1.21 fold enrichment (6-mer frequency, TF over GST control); with SPIB, 1.16 fold enrichment (6-mer frequency, TF over GST control); with ELK3, 1.21 fold enrichment (6-mer frequency, TF over GST control).

For CTGGAA, the binding signal in the test with FLI1 was 1.22 fold enrichment (6-mer frequency, TF over GST control); with ELK1, 1.25 fold enrichment (6-mer frequency, TF over GST control); with GABPA, 1.33 fold enrichment (6-mer frequency, TF over GST control); in the test with ERG, 1.27 fold enrichment (6-mer frequency, TF over GST control); with ELF1, 1.19 fold enrichment (6-mer frequency, TF over GST control); with EHF, 1.2 fold enrichment (6-mer frequency, TF over GST control). Besides, the binding signal is 1.26 fold enrichment (6-mer frequency, TF over GST control) with SPI1; 1.31 fold enrichment (6-mer frequency, TF over GST control) with SPIB; 1.31 fold enrichment (6-mer frequency, TF over GST control) in the test with ELK3.
